Reference: ChEMBL document CHEMBL3433997, “St. Jude Leishmania screening dataset” (2016)

What was measured:
Type in all cases: functional
[1] = molecular target: Solute carrier family 2, facilitated glucose transporter member 1 (Homo sapiens) (UniProt P11166); assay: ST_JUDE_LEISH: Cytotoxicity at 2uM final concentration against transgenic Leishmania Mexicana promastigotes LmGLUT1 that are glucose transport deficient and complemented with the human glucose transporter GLUT1. Activity is measured by DNA content using SYBR green in vitro
Sequence of Solute carrier family 2, facilitated glucose transporter member 1 (Homo sapiens) (P11166 whole entry): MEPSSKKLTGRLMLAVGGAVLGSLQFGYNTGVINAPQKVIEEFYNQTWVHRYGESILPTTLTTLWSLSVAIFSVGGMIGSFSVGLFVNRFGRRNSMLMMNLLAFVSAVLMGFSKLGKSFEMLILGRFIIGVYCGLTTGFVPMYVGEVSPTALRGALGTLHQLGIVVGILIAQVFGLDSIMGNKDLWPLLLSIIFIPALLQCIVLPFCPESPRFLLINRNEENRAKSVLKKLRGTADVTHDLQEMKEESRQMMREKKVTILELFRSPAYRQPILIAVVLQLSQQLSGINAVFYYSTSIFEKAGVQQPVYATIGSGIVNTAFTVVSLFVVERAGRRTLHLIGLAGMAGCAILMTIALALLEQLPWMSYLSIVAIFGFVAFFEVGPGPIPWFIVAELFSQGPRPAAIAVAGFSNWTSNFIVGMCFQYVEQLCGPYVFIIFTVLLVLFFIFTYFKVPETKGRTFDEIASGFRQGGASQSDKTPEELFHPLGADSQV

[2] = molecular target: Hexose transporter 1 (Plasmodium falciparum) (UniProt O97467); assay: ST_JUDE_LEISH: Cytotoxicity at 2uM final concentration against transgenic Leishmania Mexicana promastigotes LmPfHT that are glucose transport deficient and complemented with the Plasmodium falciparum hexose transporter. Activity is measured by DNA content using SYBR green in vitro
[3] = molecular target: Glucose transporter (Leishmania mexicana) (UniProt O61059); assay: ST_JUDE_LEISH: Cytotoxicity at 2uM final concentration against transgenic Leishmania Mexicana promastigotes LmGT2 that are glucose transport deficient and complemented with the L. Mexicana glucose transporter 2. Activity is measured by DNA content using SYBR green in vitro

Compound	inhibition [1]	inhibition [2]	inhibition [3]
COc1ccc2nc(N=C3NC4(c5ccccc5)NC(=Nc5nc6ccc(OC)cc6[nH]5)NC4(c4ccccc4)N3)[nH]c2c1 (centres undefined)	-1.9%	-0.84%	-0.87%
CCN(CC)CCN(Cc1ccc(-c2ccc(C(F)(F)F)cc2)cc1)C(=O)Cn1c(CCc2ccc(F)c(F)c2)cc(=O)c2ccccc21	7.8%	7.35%	8.28%
N#Cc1ccc(CN2CCC(Oc3ccc(NC(=O)c4cccs4)cc3)CC2)cc1	-0.02%	1.99%	4.28%
O=C(c1ccc(Cl)cc1)C1CCCN(C2CCN(CCc3ccccc3)CC2)C1 (centres undefined)	12.5%	17.3%	13.8%
Cc1[nH]c(C)c(-c2ccc(OCc3ccccc3C(F)(F)F)nc2)c(=O)c1Br	4.88%	6.13%	1.94%
Cc1cc(-c2ccc(NC(=O)c3coc4ccc(N5CC(C)N(C)C(C)C5)cc34)cc2C)cc(C)n1 (centres undefined)	2.55%	3.78%	1.55%
O=C(/C=C/c1ccc(Cl)c(Cl)c1)NCCCCCN1CC[C@H](NC(=O)c2ccc3c(c2)OCO3)C1	5.7%	5.13%	3.74%
COc1cc2nccc(Nc3ccc(NC(=O)c4ccc(C)cc4)c(O)c3)c2cc1OC	6.88%	9.16%	2.92%
CCOC(=O)NOC(C(=O)O)c1ccccc1 (centres undefined)	2.01%	-0.31%	0.52%
CN1CCN(CC(=O)Nc2ccc(-c3ccc(-c4nc5ccccc5[nH]4)s3)cc2)CC1	1.26%	3.57%	2.3%
CN/C(=C\[N+](=O)[O-])NCCSCc1cc(C)c(CN(C)C)s1	5.43%	5.21%	5.98%
COc1ccc(O)c(C(=O)c2cc(C#N)c(=O)n(-c3ccc(Oc4ccccc4)cc3)c2)c1	10.2%	8.65%	9.41%
CN1CCN(CCCN(Cc2ccc(-c3ccc(CNCc4ccc5c(c4)OCO5)cc3)cc2)C(=O)CCC2CCCC2)CC1	4.67%	7.78%	1.18%
CCCC(CCC)n1ccc2c3c(N)nc(N)nc3ccc21	59.8%	70.1%	44.5%
Cc1ccc2c(=O)n(C)c(=O)n(C)c2n1	6.05%	2.94%	1.62%
Cc1cccc(OCCCCON2C(=N)N=C(N)NC2(C)C)c1C	0.1%	0.14%	1.69%
CC1(C)NC(N)=NC(=N)N1OCCCOc1cccc2ccccc12	54.8%	61.1%	45.4%

Compound	inhibition [1]	inhibition [2]	inhibition [3]
Cc1cc(C(=O)Nc2ccc3c(c2)CCN3C2CCN(Cc3cccc4cc[nH]c34)C2)no1 (centres undefined)	2.23%	1.71%	3.09%
CCCc1cc(NC2CCN(C)CC2)nc(Nc2ccc(C)cc2)n1	5.35%	3.28%	2.46%
O=C(Nc1cccc(-c2cccc(-c3nc4ccccc4[nH]3)c2)c1)Nc1ccc(F)c(F)c1F	2.74%	4.36%	3.88%
CCCc1ccc(S(=O)(=O)NC2CCN(C(=O)Nc3ccc(I)cc3)CC2)cc1	5.43%	5.51%	5.03%
Clc1cccc(Cl)c1CCNCC1CCN(CC2CCCCC2)CC1	5.48%	5.47%	6.54%
O=C(/C=C/c1ccc(Cl)c(Cl)c1)N1CCC(CCCN2CCC(c3c[nH]c4ccc(O)cc34)CC2)CC1	25.3%	17.4%	14%
O=C(N[C@@H](Cc1ccccc1)C(=O)NC1CCCCCC1)c1ccc(O)c(-c2cccc(C(F)(F)F)c2)c1	5.83%	4.69%	0.57%
CCCCN1CC[C@@H](CCC(O)c2ccnc3ccc(OCCC(C)C)cc23)[C@@H](CC)C1 (some centres undefined)	1.18%	4.04%	3.24%
COc1ccc(-c2ccc(NC(=O)c3ccc(C#N)cc3)cc2)cc1CN1CCC(O)CC1	-0.1%	-0.59%	-0.53%
CCc1ccc(OCc2ccccc2C(=O)Nc2ccc3nc(C)cc(N)c3c2)cc1	2.1%	2.87%	1.97%
CC(C)N1CCCN(C(=O)C2CCN(c3ccc(C(=O)N4CCCC4)cn3)CC2)CC1	5.32%	4.11%	4.51%
CCCCCCN1CCC(NCc2cccc(-n3ccnc3)c2)CC1	8.02%	7.03%	9.81%
Cc1cc2nc(-c3ccc(SCC(=O)Nc4ccc5c(c4)OCCO5)nc3)[nH]c2cc1C	0.8%	-0.74%	-4.17%
O=C(Nc1ccnc(-c2cccnc2)n1)c1cc(C(F)(F)F)cc(C(F)(F)F)c1	-1.69%	0.27%	-3.85%
Cn1cncc1C(=O)Nc1cccc(-c2csc(-c3nc4ccccc4[nH]3)c2)c1	2.44%	3.44%	2.3%
CC(C)NC(=O)c1cccc(-c2ccc(OCCN3CCCC3c3cc4ccccc4[nH]3)cc2)c1 (centres undefined)	1.77%	3.47%	-1.97%
